Data taken from PubChem BioAssay (NCATS).
Inconclusive results are not listed. Calls of active or inactive are those of the source. Unless noted, calls come from the whole dose curve; as a rule, active = well fitted curve in the direction sought with a large enough effect; inconclusive = small, poorly fitted or top-dose-only effect, or another doubt; inactive = no such curve, though single readings can be large; an effect the other way counts as inactive or inconclusive.

What was measured:
[1] = MultiTox-Fluor Cytotoxicity Assay - LYMP1-002 - Live Cells (AID 955); note: potency is the fitted concentration of half-maximal effect
Outline: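 Human lymphoblastoid LYMP1-002 cells, 2500/well in complete medium, rested 5 hr at 37 C, then exposed to compounds for 16 hr at 37 C. Live-cell protease cleavage of GF-AFC read by fluorescence (Ex/Em 405/510) after 60 min at room temperature; AC50 from Hill fits.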

[2] = MultiTox-Fluor Cytotoxicity Assay - LYMP1-003 - Dead Cells (AID 961); note: nearly all actives have a fitted effect of over 70% in size; note: potency is the fitted concentration of half-maximal effect
Outline: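 Human lymphoblastoid LYMP1-003 cells (2500/well) were treated with compounds for 16 hr at 37 C in complete medium. Dead-cell protease release was read by bis-AAF-R110 fluorescence (Ex/Em 485/520). AC50 came from Hill fits, normalized to DMSO and 15 uM tetraoctylammonium bromide.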

[3] = MultiTox-Fluor Cytotoxicity Assay - LYMP1-003 - Live Cells (AID 962); note: potency is the fitted concentration of half-maximal effect
Outline: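 LYMP1-003 human lymphoblastoid cells (2500/well) in complete medium were preincubated 5 hr at 37 C, then exposed to compounds for 16 hr at 37 C. Live-cell protease cleavage of GF-AFC read by fluorescence (Ex/Em 405/510); AC50 from Hill fits.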

[4] = Cell Viability - LYMP1-003 - Assay at 24 hr (AID 963); note: potency is the fitted concentration of half-maximal effect
Outline: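 Human lymphoblastoid LYMP1-003 cells (2500/well) were rested 5 hr at 37 C, then exposed to compounds in complete medium for 24 hr at 37 C. Cellular ATP was quantified by CellTiter-Glo luminescence, and AC50 values came from Hill fits of concentration-response data.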

[5] = Cell Viability - LYMP1-003 - Assay at 40 hr (AID 964); note: nearly all actives have a fitted effect of over 60% in size; note: potency is the fitted concentration of half-maximal effect
Outline: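 Human lymphoblastoid LYMP1-003 cells, 2500/well in complete medium, rested 5 hr at 37 C, then exposed to compounds for 40 hr at 37 C. Viability read as intracellular ATP by CellTiter-Glo luminescence; AC50 from Hill fits of concentration-response data.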

[6] = Cell Viability - LYMP2-003 (AID 965);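 note: cells exposed to compounds for 24 h before reading; nearly all actives have a fitted effect of over 50% in size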; note: potency is the fitted concentration of half-maximal effect
Outline: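 Seed 2500 lymphoblastoid cells/well; incubate 5 hr, 37 C; add compounds; incubate 24 hr, 37 C; add CellTiter-Glo, 30 min RT; read luminescence. AC50 from Hill fit.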

[7] = Cell Viability - LYMP2-004 (AID 966); note: nearly all actives have a fitted effect of over 65% in size; note: potency is the fitted concentration of half-maximal effect
Outline: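 Human lymphoblastoid cells (2500/well) in complete medium were treated with compounds for 24 hr at 37 C, then intracellular ATP was measured by CellTiter-Glo luminescence. AC50 values came from Hill-equation fits of concentration-response data.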

[8] = Cell Viability - LYMP2-005 (AID 967); note: potency is the fitted concentration of half-maximal effect
Outline: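 Acute cytotoxicity is scored as a concentration-dependent drop in intracellular ATP in human lymphoblastoid LYMP2-005 cells after 24 h compound treatment. ATP is quantified by luciferase luminescence, and AC50 is derived by Hill-equation modelling.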

[9] = Cell Viability - LYMP2-009 (AID 968); note: nearly all actives have a fitted effect of over 55% in size; note: potency is the fitted concentration of half-maximal effect
[10] = Cell Viability - LYMP2-011 (AID 969); note: nearly all actives have a fitted effect of over 60% in size; note: potency is the fitted concentration of half-maximal effect
Outline: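 Human lymphoblastoid cells (2500/well) were plated in complete medium, preincubated 5 hr at 37 C, then exposed to compounds for 24 hr at 37 C. Intracellular ATP was read by CellTiter-Glo luminescence, and AC50 came from Hill-equation concentration-response fits.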

[11] = Cell Viability - LYMP2-013 (AID 970); note: nearly all actives have a fitted effect of over 55% in size; note: potency is the fitted concentration of half-maximal effect
Outline: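 Human lymphoblastoid cells, 2500/well, were preincubated 5 hr at 37 C, then treated with compounds for 24 hr at 37 C in complete medium. Intracellular ATP was read by CellTiter-Glo luminescence; AC50 from Hill-equation fits of concentration-response data.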

[12] = Cell Viability - LYMP2-015 (AID 971); note: nearly all actives have a fitted effect of over 55% in size; note: potency is the fitted concentration of half-maximal effect
Outline: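 Human lymphoblastoid cells (2500/well) in complete medium were preincubated 5 hr at 37 C, then compound-treated 24 hr at 37 C. Intracellular ATP was read by CellTiter-Glo luminescence after 30 min at room temperature; AC50 came from Hill-equation concentration-response fits.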

[13] = Cell Viability - LYMP2-017 (AID 972); note: nearly all actives have a fitted effect of over 55% in size; note: potency is the fitted concentration of half-maximal effect
Outline: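 Human lymphoblastoid cells (2500/well) were seeded in complete medium, held 5 hr at 37 C, then exposed to compounds for 24 hr at 37 C. Intracellular ATP was read by CellTiter-Glo luminescence after 30 min at room temperature, with AC50 values from Hill-equation fits.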

[14] = Cell Viability - LYMP2-019 (AID 973); note: nearly all actives have a fitted effect of over 55% in size; note: potency is the fitted concentration of half-maximal effect
Outline: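 Human lymphoblastoid cells were seeded at 2500 cells/well, preincubated 5 hr at 37 C, then exposed to compounds for 24 hr at 37 C in complete medium. Intracellular ATP was measured by CellTiter-Glo luminescence; AC50 from Hill fits.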

[15] = Cell Viability - LYMP2-021 (AID 974); note: potency is the fitted concentration of half-maximal effect
Outline: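 Human lymphoblastoid cells (2500/well) were preincubated 5 hr at 37 C, then exposed to compounds for 24 hr at 37 C in complete medium. Intracellular ATP was read by CellTiter-Glo luminescence; AC50 came from Hill-equation fits of concentration-response data.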

[16] = Cell Viability - LYMP2-023 (AID 975); note: nearly all actives have a fitted effect of over 55% in size; note: potency is the fitted concentration of half-maximal effect
Outline: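 Human lymphoblastoid cells (2500/well) were preincubated 5 hr at 37 C, then exposed to compounds for 24 hr at 37 C in complete medium. Cellular ATP was read by CellTiter-Glo luminescence, and AC50 came from Hill-equation fits.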

[17] = target: Pyruvate kinase PKM (Homo sapiens) (UniProt P14618); experiment: qHTS Assay for Activators of Human Muscle Pyruvate Kinase (AID 954; active = well fitted curve in the direction sought with a large enough effect, not every such curve was filed as active)
Pyruvate kinase PKM (Homo sapiens), sequence (P14618 whole entry, looked up): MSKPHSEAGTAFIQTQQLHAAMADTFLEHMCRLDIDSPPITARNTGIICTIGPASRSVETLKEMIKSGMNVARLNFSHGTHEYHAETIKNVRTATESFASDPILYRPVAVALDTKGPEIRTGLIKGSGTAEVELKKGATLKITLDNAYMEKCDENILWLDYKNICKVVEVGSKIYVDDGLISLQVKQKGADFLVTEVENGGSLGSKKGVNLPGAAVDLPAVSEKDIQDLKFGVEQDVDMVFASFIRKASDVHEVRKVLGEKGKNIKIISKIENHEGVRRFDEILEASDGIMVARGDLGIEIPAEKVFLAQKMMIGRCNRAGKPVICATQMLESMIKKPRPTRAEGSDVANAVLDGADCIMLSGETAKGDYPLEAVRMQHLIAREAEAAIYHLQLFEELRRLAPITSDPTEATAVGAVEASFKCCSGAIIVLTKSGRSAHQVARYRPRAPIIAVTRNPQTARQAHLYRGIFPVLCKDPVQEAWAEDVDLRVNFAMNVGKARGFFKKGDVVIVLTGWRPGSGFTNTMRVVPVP
Outline: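 Luminescence from a luciferase ATP-detection/stop reagent reported PKM2 activity. Reactions contained 0.1 nM purified human enzyme, 0.5 mM PEP, 0.1 mM ADP and 7 mM MgCl2 at pH 7.2, run 1 h at RT.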

[18] = target: Pyruvate kinase PKM (Homo sapiens) (UniProt P14618); experiment: qHTS Assay for Inhibitors of Human Muscle Pyruvate Kinase (AID 958); conditions: purified human PKM enzyme activity
Outline: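 PKM2, human, >95% pure, 0.1 nM; PEP 0.5 mM (Km), ADP 0.1 mM; 50 mM imidazole pH 7.2, 50 mM KCl, 0.01% Tween 20, 0.05% BSA; 1 h RT; luciferase luminescence readout.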

[19] = target: Pyruvate kinase (Leishmania mexicana) (UniProt Q27686); experiment: qHTS Validation Assay for Activators of Leishmania Mexicana Pyruvate Kinase (AID 959)
Pyruvate kinase (Leishmania mexicana), sequence (Q27686 2-499 E452W): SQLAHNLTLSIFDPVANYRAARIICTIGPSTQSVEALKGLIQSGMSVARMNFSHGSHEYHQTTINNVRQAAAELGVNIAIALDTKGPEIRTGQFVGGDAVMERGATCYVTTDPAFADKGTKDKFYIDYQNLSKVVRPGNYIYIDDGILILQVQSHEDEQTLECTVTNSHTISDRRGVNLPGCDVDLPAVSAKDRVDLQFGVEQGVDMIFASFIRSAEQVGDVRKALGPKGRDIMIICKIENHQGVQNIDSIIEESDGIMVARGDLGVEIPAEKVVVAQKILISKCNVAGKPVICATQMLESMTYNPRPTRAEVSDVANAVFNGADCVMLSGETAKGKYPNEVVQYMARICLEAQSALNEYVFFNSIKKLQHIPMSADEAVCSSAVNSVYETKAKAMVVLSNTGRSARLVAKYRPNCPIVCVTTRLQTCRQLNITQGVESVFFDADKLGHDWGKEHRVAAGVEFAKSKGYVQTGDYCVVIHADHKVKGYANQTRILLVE
Outline: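 Substrate mix (0.5 mM PEP, 0.1 mM ADP, 7 mM MgCl2, 50 mM KCl, pH 7.2 imidazole) received compound by pin tool, then 0.2 nM LmPYK E451W. After 1 h at room temperature, PKLight was added and luminescence measured.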

[20] = MultiTox-Fluor Cytotoxicity Assay - LYMP1-002 - Dead Cells (AID 960); note: nearly all actives have a fitted effect of over 60% in size
Outline: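 Human lymphoblastoid cells (LYMP1-002), 2500/well in complete medium, were exposed to compounds for 16 hr at 37 C. Dead-cell protease activity was read as bis-AAF-R110 fluorescence (Ex/Em 485/520), normalized to DMSO and 15 uM tetraoctylammonium bromide; AC50 from Hill fits.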

Measured: Potency

CN(C)c1ccc2nc3ccc(=[N+](C)C)cc-3sc2c1
active: [1] 12.6 µM | [2] 39.8 µM | [3] 7.94 µM | [4] 7.94 µM | [5] 3.98 µM | [6] 3.98 µM | [7] 5.01 µM | [8] 5.01 µM | [9] 5.01 µM | [10] 6.31 µM | [11] 7.94 µM | [12] 3.98 µM | [13] 6.31 µM | [14] 3.16 µM | [15] 7.94 µM | [16] 3.98 µM

O=Nc1c(-c2c(O)[nH]c3cc(Br)ccc23)[nH]c2ccccc12
active: [18] 15.8 µM
inactive: [17] | [19]

CCc1nc(N)nc(N)c1-c1ccc(Cl)cc1
inactive: [1] | [20] | [2] | [3] | [6] | [7] | [8] | [11] | [13] | [16]
active: [5] 7.94 µM

O=C1c2ccccc2-c2n[nH]c3cccc1c23
inactive: [17]

COc1c2occc2cc2ccc(=O)oc12
not listed: [17] | [18] | [19]
inactive: all other assays above

O=C1NC(=O)C(c2ccccc2[N+](=O)[O-])=C1Nc1ccc(O)c(Cl)c1
inactive: [17]

O=c1c(O)c(-c2cc(O)c(O)c(O)c2)oc2cc(O)cc(O)c12
inactive: [17]
active: [19] 2 µM

NNc1nncc2ccccc12
inactive: [17] | [19]
active: [18] 7.94 µM

Nc1ccc(S(N)(=O)=O)cc1
not listed: [17] | [18] | [19]
inactive: all other assays above

C[C@H](Cc1ccc(O)c(O)c1)[C@@H](C)Cc1ccc(O)c(O)c1
inactive: [17]

NS(=O)(=O)c1cc(C(=O)O)c(NCc2ccco2)cc1Cl
not listed: [17] | [18] | [19]
inactive: all other assays above

CNC[C@H](O)c1ccc(O)c(O)c1
inactive: [17]

CCCCC(CC)COC(=O)C(C#N)=C(c1ccccc1)c1ccccc1 (centres undefined)
not listed: [17] | [18] | [19] | [20]
inactive: all other assays above

Nc1nc(OCc2ccccc2)c2[nH]cnc2n1
inactive: [17]

CS(=O)(=O)OCCCCOS(C)(=O)=O
not listed: [17] | [18] | [19]
inactive: all other assays above
